The test system of the test is Cytotoxicity. As to the kind of experiment: STAT3 blockade with qPCR and toxicity readouts – cell-based, STAT1 panel, cytotoxicity, late-stage follow-up (AID 2078). The following applies: cell reporter assay; series mostly up to 55.7 µM. (Real-time PCR tracks product formation cycle by cycle.)

Active and inactive are the calls of the source. No rule for the calls is given here.

For the compound `c1ccc(CC2CCN(c3ncnc4sccc34)CC2)cc1`, the compound was called inactive.

Values taken from PubChem BioAssay AID2078 (The Scripps Research Institute Molecular Screening Center, 2009).
